Test results: PubChem BioAssay (NCATS)
Records with an inconclusive call do not appear. Where a call stands in place of a potency, no number is given. Activity calls are given as the source filed them. The call rests on the fitted dose curve; in most records, active means well fitted curve in the direction sought with a large enough effect; inconclusive means small, poorly fitted or top-dose-only effect, or another doubt; inactive means no such curve, though single readings can be large; an effect the other way counts as inactive or inconclusive.

Assay: Cell Viability - Mesenchymal (AID 546);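 further: cells exposed to compound for 40 hours before reading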
Conditions: mesenchymal cells viability, qHTS; series mostly up to 91.7 µM
Method in brief: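 Human kidney mesenchymal cells from normal renal glomeruli, 1000 cells/well, rested 5 hr at 37 °C, then treated 40 hr at 37 °C in complete medium. Cellular ATP read by CellTiter-Glo luminescence; AC50 from Hill-equation fits.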
In the case of `CC(C#N)CCC#N` (stereo not given), the Potency is reported as “inactive”.
In the case of `Nc1cc(Cl)ccc1Cl`, the Potency is reported as “inactive”.
For `Nc1cccc(Cl)c1`, the Potency was “inactive”.
In the case of `ClCc1ccccc1`, the Potency is reported as “inactive”.
In the case of `CCC/C=N/O`, the Potency is reported as “inactive”.
With `COc1c(C(C)(C)C)cc([N+](=O)[O-])c(C)c1[N+](=O)[O-]` the Potency was “inactive”.
With `O=S(=O)(Cl)c1ccccc1` the Potency was “inactive”.
In the case of `C=CCOCC1CO1` (stereo not given), the Potency is reported as “inactive”.
For `c1ccoc1`, the Potency was “inactive”.
With `Clc1ccccc1` the Potency was “inactive”.
In the case of `ClC(Cl)(Cl)C(Cl)(Cl)Cl`, the Potency is reported as “inactive”.
With `CCOC(=O)C1OC1(C)c1ccccc1` (stereo not given) the Potency was “inactive”.
For `C/C=C/CC#N`, the Potency was “inactive”.
With `ClC(Cl)C(Cl)Cl` the Potency was “inactive”.
In the case of `C=CCCl`, the Potency is reported as “inactive”.
For `Oc1c(Cl)cccc1Cl`, the Potency was “inactive”.
In the case of `Brc1cccc(-c2ccccc2)c1`, the Potency is reported as “inactive”.
For `C=CCO`, the Potency was “inactive”.
For `OCCCCO`, the Potency was “inactive”.
In the case of `Nn1cnnc1`, the Potency is reported as “inactive”.
With `BrCCc1ccccc1` the Potency was “inactive”.
For `Cc1ccccc1[N+](=O)[O-]`, the Potency was “inactive”.
In the case of `CCCCOC(=O)c1ccccc1N`, the Potency is reported as “inactive”.
In the case of `Clc1cc(Cl)c(Cl)c(Cl)c1`, the Potency is reported as “inactive”.
For `Cc1ccc(N)c(C)c1`, the Potency was “inactive”.
For `C1CC2OC2CC1C1CO1` (stereo not given), the Potency was “inactive”.
For `CN(C)C(=O)Cl`, the Potency was “inactive”.
In the case of `CC(=O)NNc1ccccc1`, the Potency is reported as “inactive”.
For `Cc1ccc(N=C=O)cc1N=C=O`, the Potency was “inactive”.
For `O=C(Cl)OCc1ccccc1`, the Potency was “inactive”.
With `C=CC(=O)OC` the Potency was “inactive”.
For `CCN(CC)N=O`, the Potency was “inactive”.
For `OCC(Cl)CCl` (stereo not given), the Potency was “inactive”.
For `CC(C)CON=O`, the Potency was “inactive”.
For `CC[N+](=O)[O-]`, the Potency was “inactive”.
For `CC(C)(Cl)[N+](=O)[O-]`, the Potency was “inactive”.
In the case of `C[N+](=O)[O-]`, the Potency is reported as “inactive”.
With `CC(C)OC(=O)Cc1ccccc1` the Potency was “inactive”.
In the case of `ClCC(Br)CBr` (stereo not given), the Potency is reported as “inactive”.

Assay: Cellular Toxicity (caspase-3) HepG2 (AID 654);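 further: cells exposed to compound for 16 hours before reading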
Conditions: HepG2 caspase-3 activation, luminescence, 0% = DMSO only, 100% = tamoxifen; series mostly up to 92.2 µM
Method in brief: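 Cells plated 5 hr at 37 °C, compound added, incubated 16 hr at 37 °C. Caspase-Glo 3/7 reagent followed, 20 min at room temperature, then luminescence read. Activation scored as signal increase; AC50 from Hill fit.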
For `CC(C#N)CCC#N` (stereo not given), the outcome was “inactive”.
In the case of `Nc1cc(Cl)ccc1Cl`, the outcome is reported as “inactive”.
For `Nc1cccc(Cl)c1`, the outcome was “inactive”.
For `ClCc1ccccc1`, the outcome was “inactive”.
For `COc1c(C(C)(C)C)cc([N+](=O)[O-])c(C)c1[N+](=O)[O-]`, the outcome was “inactive”.
For `C=CCOCC1CO1` (stereo not given), the outcome was “inactive”.
With `c1ccoc1` the outcome was “inactive”.
In the case of `Clc1ccccc1`, the outcome is reported as “inactive”.
For `ClC(Cl)(Cl)C(Cl)(Cl)Cl`, the outcome was “inactive”.
In the case of `CCOC(=O)C1OC1(C)c1ccccc1` (stereo not given), the outcome is reported as “inactive”.
In the case of `C/C=C/CC#N`, the outcome is reported as “inactive”.
For `ClC(Cl)C(Cl)Cl`, the outcome was “inactive”.
With `C=CCCl` the outcome was “inactive”.
For `Oc1c(Cl)cccc1Cl`, the outcome was “inactive”.
In the case of `Brc1cccc(-c2ccccc2)c1`, the outcome is reported as “inactive”.
For `C=CCO`, the outcome was “inactive”.
In the case of `BrCCc1ccccc1`, the outcome is reported as “inactive”.
For `Cc1ccccc1[N+](=O)[O-]`, the outcome was “inactive”.
For `CCCCOC(=O)c1ccccc1N`, the outcome was “inactive”.
With `Clc1cc(Cl)c(Cl)c(Cl)c1` the outcome was “inactive”.
With `Cc1ccc(N)c(C)c1` the outcome was “inactive”.
For `C1CC2OC2CC1C1CO1` (stereo not given), the outcome was “inactive”.
With `CN(C)C(=O)Cl` the outcome was “inactive”.
In the case of `CC(=O)NNc1ccccc1`, the outcome is reported as “inactive”.
For `Cc1ccc(N=C=O)cc1N=C=O`, the outcome was “inactive”.
With `O=C(Cl)OCc1ccccc1` the outcome was “inactive”.
For `C=CC(=O)OC`, the outcome was “inactive”.
In the case of `CCN(CC)N=O`, the outcome is reported as “inactive”.
With `OCC(Cl)CCl` (stereo not given) the outcome was “inactive”.
In the case of `CC(C)CON=O`, the outcome is reported as “inactive”.
With `CC[N+](=O)[O-]` the outcome was “inactive”.
For `CC(C)(Cl)[N+](=O)[O-]`, the outcome was “inactive”.
In the case of `C[N+](=O)[O-]`, the outcome is reported as “inactive”.
For `CC(C)OC(=O)Cc1ccccc1`, the outcome was “inactive”.

Assay: Cellular Toxicity (caspase-3) Jurkat (AID 655);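 further: cells exposed to compound for 16 h at 37 °C before reading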
Conditions: Jurkat caspase-3 activation, luminescence; caspase-3 activation: at 92.2 µM (top of the series), DMSO = 0%, tamoxifen = 100%
Method in brief: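 Luminescent caspase-3/7 readout (aminoluciferin substrate cleavage) in human T-cell leukemia Jurkat cells after 16 hr compound exposure. Concentration-response normalized to DMSO and 100 uM tamoxifen; AC50 by standard Hill equation.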
With `CC(C#N)CCC#N` (stereo not given) the caspase-3 activation was 0.213% (inactive).
In the case of `Nc1cc(Cl)ccc1Cl`, the caspase-3 activation is reported as 0.909% (inactive).
With `Nc1cccc(Cl)c1` the caspase-3 activation was 11.8% (inactive).
With `ClCc1ccccc1` the caspase-3 activation was 0.582% (inactive).
In the case of `COc1c(C(C)(C)C)cc([N+](=O)[O-])c(C)c1[N+](=O)[O-]`, the caspase-3 activation is reported as -1.52% (inactive).
With `O=S(=O)(Cl)c1ccccc1` the caspase-3 activation was 0.656% (inactive).
In the case of `C=CCOCC1CO1` (stereo not given), the caspase-3 activation is reported as -0.0286% (inactive).
With `Clc1ccccc1` the caspase-3 activation was 1.44% (inactive).
In the case of `ClC(Cl)(Cl)C(Cl)(Cl)Cl`, the caspase-3 activation is reported as -0.424% (inactive).
For `CCOC(=O)C1OC1(C)c1ccccc1` (stereo not given), the caspase-3 activation was -2.16% (inactive).
With `C/C=C/CC#N` the caspase-3 activation was 0.734% (inactive).
For `ClC(Cl)C(Cl)Cl`, the caspase-3 activation was 1.02% (inactive).
In the case of `Oc1c(Cl)cccc1Cl`, the caspase-3 activation is reported as 2.96% (inactive).
For `C=CCO`, the caspase-3 activation was 2.82% (inactive).
In the case of `Nn1cnnc1`, the caspase-3 activation is reported as 0.14% (inactive).
With `BrCCc1ccccc1` the caspase-3 activation was 1.89% (inactive).
With `Cc1ccccc1[N+](=O)[O-]` the caspase-3 activation was 0.646% (inactive).
In the case of `CCCCOC(=O)c1ccccc1N`, the caspase-3 activation is reported as 1.19% (inactive).
For `Cc1ccc(N)c(C)c1`, the caspase-3 activation was 1.21% (inactive).
With `C1CC2OC2CC1C1CO1` (stereo not given) the caspase-3 activation was -1.28% (inactive).
In the case of `CN(C)C(=O)Cl`, the caspase-3 activation is reported as -1.4% (inactive).
With `O=C(Cl)OCc1ccccc1` the caspase-3 activation was 0.751% (inactive).
With `C=CC(=O)OC` the caspase-3 activation was 0.227% (inactive).
For `CCN(CC)N=O`, the caspase-3 activation was 1.16% (inactive).
In the case of `OCC(Cl)CCl` (stereo not given), the caspase-3 activation is reported as 2.02% (inactive).
With `CC(C)CON=O` the caspase-3 activation was -1.62% (inactive).
With `CC[N+](=O)[O-]` the caspase-3 activation was 1.63% (inactive).
In the case of `CC(C)(Cl)[N+](=O)[O-]`, the caspase-3 activation is reported as 0.332% (inactive).
For `CC(C)OC(=O)Cc1ccccc1`, the caspase-3 activation was -1.43% (inactive).
For `ClCC(Br)CBr` (stereo not given), the caspase-3 activation was 0.662% (inactive).

Assay: Cellular Toxicity (caspase-3) HUV-EC-C (AID 656);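 further: cells exposed to compound for 16 h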
Conditions: HUV-EC-C cells, caspase-3 activation (apoptosis), vehicle = 0, 100 µM tamoxifen = 100%; series mostly up to 92.2 µM
Method in brief: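 Luminescent caspase-3/7 activation (aminoluciferin substrate cleavage) in HUV-EC-C cells after 16 hr compound exposure, 37°C. Signal normalized to DMSO basal and 100 uM tamoxifen as 100%; AC50 from concentration-response fitted with the Hill equation.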
In the case of `Nc1cc(Cl)ccc1Cl`, the outcome is reported as “inactive”.
For `Nc1cccc(Cl)c1`, the outcome was “inactive”.
In the case of `ClCc1ccccc1`, the outcome is reported as “inactive”.
For `CCC/C=N/O`, the outcome was “inactive”.
With `COc1c(C(C)(C)C)cc([N+](=O)[O-])c(C)c1[N+](=O)[O-]` the outcome was “inactive”.
With `O=S(=O)(Cl)c1ccccc1` the outcome was “inactive”.
For `C=CCOCC1CO1` (stereo not given), the outcome was “inactive”.
In the case of `Clc1ccccc1`, the outcome is reported as “inactive”.
For `CCOC(=O)C1OC1(C)c1ccccc1` (stereo not given), the outcome was “inactive”.
In the case of `C/C=C/CC#N`, the outcome is reported as “inactive”.
For `ClC(Cl)C(Cl)Cl`, the outcome was “inactive”.
For `C=CCCl`, the outcome was “inactive”.
In the case of `Oc1c(Cl)cccc1Cl`, the outcome is reported as “inactive”.
In the case of `Brc1cccc(-c2ccccc2)c1`, the outcome is reported as “inactive”.
With `C=CCO` the outcome was “inactive”.
In the case of `OCCCCO`, the outcome is reported as “inactive”.
With `Nn1cnnc1` the outcome was “inactive”.
For `BrCCc1ccccc1`, the outcome was “inactive”.
In the case of `Cc1ccccc1[N+](=O)[O-]`, the outcome is reported as “inactive”.
For `Clc1cc(Cl)c(Cl)c(Cl)c1`, the outcome was “inactive”.
With `Cc1ccc(N)c(C)c1` the outcome was “inactive”.
In the case of `CN(C)C(=O)Cl`, the outcome is reported as “inactive”.
In the case of `CC(=O)NNc1ccccc1`, the outcome is reported as “inactive”.
In the case of `Cc1ccc(N=C=O)cc1N=C=O`, the outcome is reported as “inactive”.
With `O=C(Cl)OCc1ccccc1` the outcome was “inactive”.
For `CCN(CC)N=O`, the outcome was “inactive”.
With `OCC(Cl)CCl` (stereo not given) the outcome was “inactive”.
In the case of `CC(C)CON=O`, the outcome is reported as “inactive”.
With `CC(C)(Cl)[N+](=O)[O-]` the outcome was “inactive”.
In the case of `C[N+](=O)[O-]`, the outcome is reported as “inactive”.
For `CC(C)OC(=O)Cc1ccccc1`, the outcome was “inactive”.
In the case of `ClCC(Br)CBr` (stereo not given), the outcome is reported as “inactive”.
